Among the data in PubChem BioAssay AID492980 (National Center for Advancing Translational Sciences (NCATS), 2010) are outcome values, retold here.

The whole screen tested about 1,400 compounds, of which fewer than 10 were called active. About 11% were inconclusive and are not listed. Calls follow the shape of the full dose curve. The list is a sample of the results.

The experiment can be described thus: Assay for Inhibitors of Influenza NS1 Protein Function: Hit Validation. As to conditions: influenza NS1 function cell assay, 15-point titration; series mostly up to 32.9 µM. The text has this: NIH Chemical Genomics Center [NCGC]
NIH Molecular Libraries Probe Centers Network [MLPCN]
Assay Submitter (PI): Daniel Engel
Influenza is a world-wide public health problem and emerging forms of the virus have the potential to cause a pandemic of equal or greater magnitude to the outbreaks recorded in 1918, 1957 or 1968. Vaccine development is proceeding and there also exist two classes of anti-influenza compounds. However these therapeutic modalities are neither fully effective nor widely enough available to fulfill global needs. In addition their potential usefulness against newly emergent strains is not known. Efforts are needed to develop novel agents against influenza virus, including broad-spectrum agents. Identification of small molecules that inhibit NS1 function either directly or by interfering with specific cellular pathways may be a key to increasing our defense against the virus.
We have miniaturized and optimized a cell based assay in which NS1 from influenza A is expressed in the budding yeast S. cerevisiae. NS1 is a multi-functional protein that counters the host innate immune response and facilitates viral versus cellular gene expression. Expression of NS1 causes a pronounced slow growth phenotype in yeast due to its intrinsic molecular activities. Small molecules that suppress the slow growth phenotype can be identified by a straightforward growth recovery assay using optical density (OD) as the measurement. The same yeast strain not expressing NS1 was used as positive control in the yeast growth recovery assay. The present experiment attempted to confirm the activity of compounds observed in the primary screen.
The yeast S. cerevisiae control and NS1 expressing cells were kindly supplied by laboratory of Dr. Daniel Engel, University of Virginia. Yeast starter cultures were stored in single use aliquots at -80C.
1. Yeast culture medium per liter: 1.2 g Yeast Nitrogen Base (w/out amino acids and Ammonium Sulphate), 5.0g Ammonium Sulphate, 0.77g -URA DO (drop-out) Supplement, adjust pH to 6.0. Adjust to 2% glucose prior to inoculating with yeast.
2. Yeast assay medium: 1.2 g Yeast Nitrogen Base (w/out amino acids and Ammonium Sulphate), 5.0g Ammonium Sulphate, 0.77g -URA DO (drop-out) Supplement, adjust pH to 6.0. Adjust to 2% D-galactose prior to inoculating with yeast.
1. Inoculate 100 mls of yeast culture medium with 1 ml of frozen yeast aliquote. Incubate overnight at 30C, 250RPM.
2. Harvest overnight culture at 4000 RPM and wash pellet with 15 mls H2O 3x.
3. Re-suspend washed pellet in 10 mls of yeast assay medium.
4. Prepare a 1:100 dilution of re-suspended culture in yeast assay medium.
5. Dispense 3.5 ul per well of reagents in step 4 in columns 2-48 in a black clear bottom 1536 well plate.
6. Dispense 3.5 ul per well of yeast assay medium in column 1 only.
7. Transfer 23 nl of compound per well.
8. Dispense 3.5 ul per well of yeast assay medium in columns 1-48.
9. Read plate using Viewlux protocol for optical density 600 (OD600) using excitation filter 600nm.
Turning to `Cc1cccc(N=C2NN=C(c3c[nH]c4ccccc34)CS2)c1`, the molecule was called inactive.
For the molecule `Cc1ccc(-c2ccc(=O)n(CC(=O)NCCCN3CCCCC3)n2)cc1`, the result was inactive.
With `CC(C)CCN(C(=O)c1csnn1)C(C(=O)NC1CCCC1)c1ccccc1` (stereo unspecified), the molecule was called inactive.
As to `COc1ccccc1C(=O)Nc1ccnn1C1CCN(C(=O)C(C)(C)C)CC1`, the call was inactive.
Turning to `COc1ccc(C(C(=O)NC2CCCCC2)N(C(=O)Cc2c[nH]c3ccccc23)c2ccccc2)cc1OC` (stereo unspecified), the outcome was inactive.
Next, `O=C1c2cccc(OCC(=O)N3N=C(c4cccs4)CC3c3ccc(F)cc3)c2CCN1Cc1ccccc1` (stereo unspecified): “inactive”.
Next, `COc1cccc(OC)c1C(=O)Nc1nnc(C(C)C)s1`: “inactive”; `Cn1c(CC(=O)Nc2ccccc2)nnc1SCC(=O)c1ccccc1`: “inactive”; `COc1cc2c(cc1NC(=O)CN1CCN(S(=O)(=O)c3ccc(F)cc3)CC1)oc1ccccc12`: “inactive”.
As to `CCCc1cc(=O)[nH]c(SCC(=O)c2cc(C)n(CCC)c2C)n1`, the molecule was called inactive.
Next, `Cc1cccc([C@@H]2[C@@H]3C(=O)N(Cc4ccccc4)C(=O)[C@@H]3[C@]3(C)C(=O)N(c4ccc(Br)cc4)C(=O)N23)c1`: “inactive”; `Nc1cccc(-c2cc(-c3ccccc3)nc(-c3cccc(N)c3)n2)c1`: “inactive”.
Regarding `COc1ccc(S(=O)(=O)Nc2c(C)n(C)n(-c3ccccc3)c2=O)cc1`, the molecule was called inactive.
Next, `Cc1cccc(-n2c(SCC(=O)Nc3cccc(S(=O)(=O)NC4=NCCCCC4)c3)nc3ccccc3c2=O)c1C`: “inactive”.
To `O=C1NC(=O)N(CCc2ccc(F)cc2)C(=O)/C1=C/C=C/c1ccccc1` belongs “inactive”; to `COCCn1c(C)cc(C2=NNC(=Nc3ccc(F)cc3)SC2)c1C`, “inactive”.
On to `CCOc1ccc(Nc2nc(Cl)nc(N3CCN(c4ccc(OC)cc4)CC3)n2)cc1`, for which the call was inactive.
With `COC(=O)c1c(NC(=O)c2cccs2)sc2c1CCCC2`, the molecule was classed as inactive.
As for `CC(C(=O)O)N1C(=O)c2cccc3cccc1c23` (stereo unspecified), the outcome was inactive.
Take `COCCN1C(=O)c2oc3c(C)cc(C)cc3c(=O)c2C1c1cccc(O)c1` (stereo unspecified): the result was inactive.
As to `Cc1cc2cc(CNC(=O)c3cccs3)ccc2[nH]1`, the result was inactive.
For the molecule `COc1ccc(-n2c(C)cc(C(=O)CSc3nnc(-c4cccs4)o3)c2C)cc1`, the outcome was inactive.
Regarding `Cc1ccc2c(c1)N(S(=O)(=O)c1cc(-c3cc(C)no3)ccc1C)CCO2`, the outcome was inactive.
For `C1=C(N2CCOCC2)/C(=C/c2nc3ccccc3[nH]2)CC1`, the molecule was classed as inactive.
Regarding `Cc1ccccc1C(OCC(O)CN1CCCCC1CCO)c1ccccc1` (stereo unspecified), the outcome was inactive.
As to `CCc1ccc(S(=O)(=O)Nc2cc3c(cc2N2CCCCC2)n(C)c(=O)c(=O)n3C)cc1`, the molecule was called inactive.
Take `CC[C@@H](C)[C@@H](C(=O)N1CCN(C(=O)OC(C)(C)C)CC1)n1cc(CCC(=O)O)nn1`: the call was inactive.
Take `N#Cc1c(-c2cccs2)nc(SCC(=O)c2ccc(Br)cc2)[nH]c1=O`: the outcome was inactive.
Next, `CN1CCN(C(=O)COc2ccc(C(C)(C)C)cc2Br)CC1`: “inactive”; `CC(C)c1c(O)nc(SCCOc2ccc(Cl)cc2)[nH]c1=O`: “inactive”; `Cc1cc(=O)[nH]c(SCc2cc(Cl)ccc2OC(F)F)n1`: “inactive”.
Regarding `O=C(CSC1=Nc2ccccc2C2=NC(CC(=O)NCc3ccco3)C(=O)N12)NCc1ccco1` (stereo unspecified), the molecule was called inactive.
In the case of `Cc1cc(C)c2cc(CN(Cc3nnnn3Cc3ccc(F)cc3)C3CCCC3)c(=O)[nH]c2c1`, the result was inactive.
Turning to `O=S(=O)(c1ccc(OCC(O)CN2CCN(c3ccccc3Cl)CC2)cc1)N1CCOCC1` (stereo unspecified), the molecule was called inactive.
On to `COc1cccc(-n2c(SCC(=O)NC3CCCCC3)nc3n[nH]c(C)c3c2=N)c1`, for which the outcome was inactive.
With `CN(C)c1ccc(/C=C/C(=O)c2ccc(C(C)(C)C)cc2)cc1[N+](=O)[O-]`, the molecule was classed as inactive.
In the case of `COc1ccc(-c2nc(CS(=O)CC(=O)NCc3ccccn3)c(C)o2)cc1` (stereo unspecified), the call was inactive.
To `O=C(O)CC(Cn1cnnn1)c1ccccc1` (stereo unspecified) belongs “inactive”; to `C[C@@H](C(=O)Nc1ccc2ccccc2c1)[C@@H]1C[C@@]1(C)[C@@H](NC(=O)c1cccnc1)c1ccccc1`, “inactive”.
With `COC(=O)C1=C(C)N=C2SC(C)C(=O)N2C1/C=C/c1ccccc1` (stereo unspecified), the call was inactive.
Turning to `CCCc1nc2ccccc2c(=O)n1NC(=O)c1c(O)c2ccccc2[nH]c1=O`, the molecule was called inactive.
